This is part of a sample that, as a whole, favours compounds with a hit. Of some 83,000 tested, about 20% had one in any assay.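 Cell lines were cultured in 96-well plates, exposed to a single compound concentration, and assessed for percent growth 48 hours later.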 Unmarked numbers belong to inactive results. Activity calls are given as the source filed them. The calls were made as follows: active = growth percent below 10; inactive = the rest.

The assay has as its system MCF7 breast. Kind of assay: NCI-60 one-dose screen, 48 h (100 = growth as untreated, 0 = no growth, -100 = all killed). Conditions: 10 µM unless noted.
Regarding `Cc1nn(-c2ccccc2)c(Cl)c1/C=C(/NC(=O)c1ccccc1)c1nc2ccccc2[nH]1`, the growth was 93.1%.

Consider `Cc1ccc(-c2c(-c3ccccc3)c(=O)oc3ccc(C)cc23)cc1`, for which the growth was 116%.

With `CC1(c2ccccc2)NC(=O)N(NC(=O)CSc2nc(-c3cccs3)nc3ccccc23)C1=O` (stereo not drawn), the growth is 106%. The result for `C(=N\Nc1ncc(-c2cc3cc4c(cc3o2)OCO4)s1)/c1ccco1` reads 13.7%. With `O=C1/C(=C\c2cccnc2)SC(=S)N1CCc1ccc(O)cc1`, the growth is 30.3%. The result for `CC1(C)CC[C@]2(C(=O)N3CCOCC3)CC[C@]3(C)C(=CC[C@@H]4[C@@]5(C)CC[C@H](OC(=O)c6cccnc6)C(C)(C)[C@@H]5CC[C@]43C)[C@@H]2C1` reads 67.4%. The result for `COC(=O)[C@]12CC[C@@H](C)[C@H](C)[C@@H]1C1=CC[C@@H]3[C@@]4(C)C(C=O)=C[C@@](C)(COC(=O)c5ccco5)[C@@H]4C(=O)C[C@@]3(C)[C@]1(C)CC2` reads 20.4%; that for `O=C(COc1ccc(/C=C2\Oc3ccccc3C2=O)cc1)Nc1nc2c(s1)CCCC2`, 82.5%.

`Cn1cc(-c2csc(-c3ccccc3)n2)c2cccnc21`: the growth was -44.7% [100 µM] (active). Regarding `CCOP(=O)(OCC)C1CP(=O)(c2ccccc2)CC(C)=C1Cl` (stereo not drawn), the growth was 102%. The result for `S=C(Cc1ccc2c(c1)CCCC2)N1CCOCC1` reads 94.3%. The result for `CN1C(=O)N(C)C2C1NN=c1s/c(=C\c3ccccc3)c(=O)n12` (stereo not drawn) reads 15.4%.

Take `Cc1ccc(C(=O)CSc2nc(-c3ccc(Br)cc3)c(C#N)c(=O)[nH]2)cc1`: the growth was 101%.

As to `O=C1N=c2cc3c(cc2=C/C1=C/c1sc(=S)n(CCc2ccc(O)cc2)c1O)OCCO3`, the growth is 28.6%. On to `COc1ccc(CN2C(=O)C(Cl)=C(Nc3cccc(C(F)(F)F)c3)C2=O)cc1`, for which the growth was 29.5%. Turning to `O=C1C=C[C@]2(C[C@@H](c3cccc(C(F)(F)F)c3)O[C@@H](c3cccc(C(F)(F)F)c3)O2)O1`, the growth was -7.92% (active). Take `Clc1cc(Cl)cc(Nc2ccc3cc(OCCCN4CCOCC4)ccc3n2)c1`: the growth is 8.56% (active). For the molecule `CC(=O)OC1CCC2(C)C(=CC3C4CCC(=O)C4(C)CCC32)C1` (stereo not drawn), the growth was 97.6%.

On to `COc1cc(C2NC(=O)c3ccccc3N2)ccc1OCCCCCOc1c(OC)cc(C2=NOC(c3cc(OC)c(OC)c(OC)c3)C2)cc1OC` (stereo not drawn), for which the growth was 32.3%. Take `O=C(N/N=C/c1ccncc1)c1ccc(C(F)(F)F)nc1Nc1cccc(C(F)(F)F)c1`: the growth was -14.5% (active). The result for `C[C@@]1(CCC#N)[C@H]2CC[C@@H]3[C@H]4[C@H](C(=O)/C=C/c5cccnc5)CC[C@]4(C#N)CC[C@@]3(C)[C@]2(C)CC[C@H]1C(=O)/C=C/c1cccnc1` reads 39.4%; that for `Cc1ccc(NCCN(C)C)c2c(=O)c3ccccc3sc12`, 0.259% (active). The result for `COc1ccccc1NC(=O)N/C(N)=N/c1nc2ccccc2s1` reads 20.3%; that for `COC(=O)CCC1=C(C)C2=NC1=CC1=NC(=CC3=NC(=Cc4[nH]c(/c(=C(/C)O)c4C)=C2)C(C(C)=O)=C3C)C(C)=C1CCC(=O)OC`, 98.2%.

Consider `Oc1ccc(CN2CCC(N3CCOCC3)CC2)c2cccnc12`, for which the growth is 9.1% (active).

`C#Cc1cccc(NC(=O)c2ccc(NC(=O)CCl)cc2)c1`: the growth was 4.22% [8.25 µM] (active). With `Cc1c(C(=O)NC(Cc2ccccc2)C(O)C(=O)NCc2ccc(F)cc2)[nH]c2ccccc2c1=O` (stereo not drawn) the figure was 104%; with `Cc1ccc2nc(NC(=O)CSc3nc(Nc4ccc([N+](=O)[O-])cc4)c(C#N)c(-c4ccccc4)n3)sc2c1`, 87.1%.

With `CCN1C(=O)N(CC)C2Nn3c(s/c(=C4\C(=O)N(C)c5ccccc54)c3=O)=NC21` (stereo not drawn), the growth is 13.5%. The result for `C=CCSc1nc2ccccc2cc1/C=N/O` reads 78%; that for `C=C(C)[C@@H]1CC[C@]2(C)[C@H](CC=C3[C@@H]4CC(C)(C)CC[C@]4(C(N)=O)CC[C@]32C)[C@@]1(C)CCC#N`, 6.71% (active). The result for `CCOC(=O)C/C(C)=N\NC(=O)c1ccncc1` reads 93.2%; that for `O=C(/C=C/c1ccc(Cl)nc1)c1ccc(Cl)cc1Cl`, 17.1%. With `COC(=O)[C@]12CC[C@@H](C)[C@H](C)[C@@H]1C1=CC[C@@H]3[C@@]4(C)C(C=O)=C[C@@](C)(COC(=O)c5ccco5)C4=CC[C@@]3(C)[C@]1(C)CC2` the figure was 11.4%; with `CC(C)(C)C(CCc1ccc(Cl)cc1)N1CCN(C2CCCCC2)CC1` (stereo not drawn), 31.6%. As to `O=C(Nc1ccc(-n2cc(-c3ccncc3)c(-c3ccc(Cl)c(O)c3)n2)cc1)N1CCOCC1`, the growth was 101%. With `COc1nc(N(C)O)nc(N(C)O)n1`, the growth was 15%. The result for `O=c1[nH]ccc2nc(N3CCC(O)CC3)nc(Nc3ccc(N4CCOCC4)cc3)c12` reads 44.2%.

Source of the values: PubChem BioAssay (NCI).
